Compound activity deposited in PubChem by National Center for Advancing Translational Sciences (NCATS).
Hits are enriched below; roughly 1.1% of the tested compounds scored in any of these assays.
gsp antagonist: gsp mutant antagonism | actives 0.4% (n = 340,000) | AID 624288 | gsp-mutant cells, cAMP HTRF, 30 min | Potency, µM (titrated, usually from 76.9 µM), for inactives: at the highest dose activity change, negative = inhibition, actives largely listed as inhibitors; calls by dose curve; cell line not stated here;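 also: intracellular cAMP measured with PDE inhibitor Ro 20-1724 present during compound exposure; potency is read from the fitted curve at half-maximal effect; % is scaled to controls: 0 for no effect and ±100 for the full control effect; nearly all actives have a fitted effect of over 65% in size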
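HTRF cAMP measurement after 30 min RT detection following 30 min, 37C compound treatment alongside […] (added as 300 uM solution) in G418-selected cells seeded at 2000/well and grown 16–24 h.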
Tb PFK inh: blocks T. brucei phosphofructokinase. O15648. T. brucei PFK, ADP-Glo luminescence. Potency, µM (doses to about 57.5 µM), for inactives: at the top dose activity, negative = inhibition, most hits filed as inhibitors. actives 0.17% (n = 330,000);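 also: potency is read from the fitted curve at half-maximal effect; 0% = uninhibited 1x PFK enzyme wells and -100% = no-enzyme wells; nearly all actives have a fitted effect of over 60% in size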
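Activity is normalized to no-enzyme wells (full inhibition) and 1.25 nM enzyme wells (no inhibition). Reaction: 0.5 mM F6P, 0.1 mM ATP, 45 min RT, ADP-Glo luminescence; concentration-response curves fitted and classed by quality.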
p53 reactivation: re-activators of mutant p53 | H1299 p53-A138V BP100-luciferase reporter, luminescence, 24 h | Potency, µM (doses to about 92.2 µM), for the others: at the highest dose activity change, positive = activation, hits mostly activators | actives 0.063% (n = 320,000) | AID 504706; also: potency is read from the fitted curve at half-maximal effect; % of control where 0% means no effect; nearly all actives have a fitted effect of over 45% in size
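H1299 (p53-null), stable ts p53-A138V + BP100-Luc; 1000 cells/well, Opti-MEM/10% FBS; cpd 4 pt, 1:5; 24 h, 37 deg C, 5% CO2; detection reagent 10 min RT; luminescence.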
gsp ag: gsp mutant agonism; AID 624287; gsp mutant cells, cAMP HTRF, 30 min; Potency, µM (titrated, usually from 76.9 µM), without a hit: top-dose activation (cAMP increase), actives largely listed as activators; actives 0.13% (n = 340,000); active = well fitted activation curve with a large enough effect; inconclusive = small, poorly fitted or top-dose-only effect, or another doubt; inactive = no such curve, though single readings can be large or run the other way; cell line not stated here;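 also: phosphodiesterase inhibitor Ro 20-1724 added with compounds to block cAMP breakdown; potency is read from the fitted curve at half-maximal effect; nearly all actives have a fitted effect of over 60% in size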
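Cells stably selected in G418 were plated at 2000/well, grown 16-24 hr, then given compounds in DMSO with the PDE inhibitor […] (300 uM solution added) for 30 min at 37C; cAMP was read by HTRF.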
RXFP1 ag: agonists of human relaxin receptor RXFP1; Q9HBX9; HEK293T-RXFP1 cAMP TR-FRET, 30 min; response scale: percent of porcine relaxin response, buffer zero; Potency, µM (doses to about 57.5 µM), for inactives: at the highest dose activation, most hits filed as activators; actives 0.3% (n = 370,000); AID 2676; also: potency is read from the fitted curve at half-maximal effect; % is scaled to controls: 0 for no effect and ±100 for the full control effect; nearly all actives have a fitted effect of over 60% in size
Target sequence (Q9HBX9 whole entry, looked up): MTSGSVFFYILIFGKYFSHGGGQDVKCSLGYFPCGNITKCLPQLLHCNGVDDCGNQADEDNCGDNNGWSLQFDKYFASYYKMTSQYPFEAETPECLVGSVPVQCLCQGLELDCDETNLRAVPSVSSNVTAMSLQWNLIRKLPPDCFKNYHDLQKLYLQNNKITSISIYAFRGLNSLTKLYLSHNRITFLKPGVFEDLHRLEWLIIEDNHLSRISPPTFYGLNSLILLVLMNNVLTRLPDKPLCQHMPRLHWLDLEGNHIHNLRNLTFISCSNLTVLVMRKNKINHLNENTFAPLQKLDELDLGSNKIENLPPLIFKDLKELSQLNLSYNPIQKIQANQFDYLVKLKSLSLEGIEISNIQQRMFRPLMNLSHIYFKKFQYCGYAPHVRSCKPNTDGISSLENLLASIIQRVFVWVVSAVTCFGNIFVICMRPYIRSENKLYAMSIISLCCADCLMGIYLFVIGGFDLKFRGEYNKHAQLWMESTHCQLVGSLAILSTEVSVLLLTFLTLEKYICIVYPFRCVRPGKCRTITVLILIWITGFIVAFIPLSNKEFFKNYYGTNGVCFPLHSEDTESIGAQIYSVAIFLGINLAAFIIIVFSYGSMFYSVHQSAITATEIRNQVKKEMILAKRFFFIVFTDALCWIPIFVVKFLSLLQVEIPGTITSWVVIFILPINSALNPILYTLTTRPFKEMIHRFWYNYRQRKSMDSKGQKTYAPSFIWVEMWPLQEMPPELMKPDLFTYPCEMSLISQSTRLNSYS
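HEK293T cells stably expressing RXFP1 were pretreated with the PDE4 inhibitor Ro 20174, exposed to compounds for 30 min at 37C, lysed, and cAMP was read by TR-FRET. Data normalized to buffer (basal) and 29 nM porcine relaxin (100%).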
RXFP1 antag: RXFP1 (human) relaxin receptor antagonism. Q9HBX9. HEK293-RXFP1, relaxin-stimulated cAMP HTRF, 30 min; hits give low values. activity change, negative = inhibition, % at 57.5 µM. actives 0.59% (n = 350,000);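 active = activity change of -60% or lower, but not beyond a set lower limit; inconclusive = change between -60% and -40%, or beyond the set limit; inactive = change above -40%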; also: % is scaled to controls: 0 for no effect and ±100 for the full control effect
The depositor's hits bear a star; ? = inconclusive; nt = not tested or not shown; [ ] = another dose, or the depositor's remark. Unless noted, calls follow the shape of the dose curve; as a rule, active = well fitted curve in the direction sought with a large enough effect; inconclusive = small, poorly fitted or top-dose-only effect, or another doubt; inactive = no such curve, though single readings can be large; an effect the other way counts as inactive or inconclusive.

SMILES	gsp antagonist	Tb PFK inh	p53 reactivation	gsp ag	RXFP1 ag	RXFP1 antag
COc1ccc(CNC(=O)c2ccc(CS(=O)c3ccccc3)o2)cc1 (stereo unspecified)	10%	11%	-3%	?	0%	5
CS(=O)(=O)N(CC(=O)N1CCOCC1)Cc1ccc(Cl)cc1	7%	-3%	19%	10%	2%	-4
CCn1c(SCC(=O)Nc2ccc3c(c2)n(C)c(=O)n3C)nnc1-c1ccncc1	5%	-4%	-6%	20%[15.4 µM]	0%	-1
Cc1cc(CNC(=O)C(C)n2cc([N+](=O)[O-])cn2)c2ccccc2n1 (stereo unspecified)	9%	-3%	12%	6%[15.4 µM]	?	-8
O=C(NC1CCCC1)c1cc2cc(Br)ccc2o1	8%	0%	-6%	2.5µM*	1%	0
CCC1CN(C(=O)Nc2cc(C)ccc2OC)c2cc(Cl)ccc2O1 (stereo unspecified)	nt	nt	nt	nt	-1%	-61*
COc1ccc(C)cc1NC(=O)CCNS(=O)(=O)c1cccc(C(F)(F)F)c1	-14%	-2%	-5%	2%[15.4 µM]	-2%	-6
CCOC(=O)C(=O)/C(C#N)=C/Nc1ccc(F)cc1	5%	2%	-3%	12%	0%	0
Nc1cc(=O)nc(SCC(=O)Nc2ccccc2)n1CCc1ccccc1	nt	nt	nt	nt	2%	nt
CC(=O)c1cccc(OCc2cc(C(=O)N3CCC(N4CCCCC4)CC3)no2)c1	-3%	-2%	-15%	15%	0%	-81*
O=C(/C=C/Nc1ccc(F)cc1)c1ccco1	7%	0%	45µM*	-14%	3%	-1
O=C(Nc1ccccc1)Nc1ncc([N+](=O)[O-])s1	28µM*	-1%	-5%	-12%[15.4 µM]	1%	-18
CC(C(=O)NCc1ccccc1)n1cc([N+](=O)[O-])cn1 (stereo unspecified)	5%	1%	1%	1.6µM*	-3%	4
CN(C)c1ccc(C(C(=O)NCC2CCCO2)N(C(=O)c2snc(C(N)=O)c2N)c2ccccc2)cc1 (stereo unspecified)	10%	0%	-2%	?	?	4
O=C(Nc1cccc([N+](=O)[O-])c1)c1cc2ccccc2cc1O	14µM*	-17%	2%	-24%	2%	-69*
O=C(CNC(=O)c1ccccc1F)NC1CCN(Cc2ccccc2)CC1	10%	-4%	-1%	?	-1%	-10
Cc1cc(C)cc(Nc2cc(-c3ccccc3)nc(C)n2)c1	nt	nt	nt	nt	3%	-37
CCc1nc(Nc2ccncc2)c2oc3ccccc3c2n1	0%	-1%	-6%	-19%	0%	-12
CCN(CC)CCCNC(=O)c1ccc2c(c1)NC(=O)C(CS(=O)(=O)Cc1cccc(Br)c1)N2 (stereo unspecified)	nt	nt	nt	nt	0%	-16
Cc1ccc2nc(-c3ccc(NC(=O)COC(=O)c4ccc([N+](=O)[O-])o4)cc3)sc2c1	8%	8%	3.2µM*	4%[15.4 µM]	2%	-8
Cc1cc(-n2c(=S)sc3c(=O)n(-c4ccc(F)cc4)c(SCC(=O)O)nc32)ccc1Cl	2%	-3%	6%	29%	4%	-20
Cn1c(=O)c2sccc2n2c(CCCC(=O)NCc3ccc4c(c3)OCO4)nnc12	-1%	1%	-1%	35µM*	?	8
Cc1ccc(S(=O)(=O)N(C)CC(=O)OCC(=O)c2ccc3c(c2)NC(=O)CO3)cc1	-17%	5%	-4%	-51%	nt	-9
CN(c1ccc(C(=O)NCC2CCCO2)cc1)S(=O)(=O)c1ccccc1 (stereo unspecified)	-4%	0%	-4%	5%	0%	-17
CCc1ccccc1N(C(=O)c1snc(C(N)=O)c1N)C(C(=O)NCC1CCCO1)c1ccc(N(C)C)cc1 (stereo unspecified)	nt	1%	-6%	-16%[15.4 µM]	?	-24
COc1ccc(-c2cc(C(=O)Nc3ccc(S(=O)(=O)Nc4onc(C)c4C)cc3)c3ccccc3n2)cc1OC	-10%	0%	1%	-5%	0%	1
